# According to PubChem BioAssay (NCI):
# The panel holds about 83,000 compounds, 20% with a hit somewhere; the sample as a whole holds those more often.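 Each cell line was grown in a 96-well plate and treated with one concentration of compound for 48 hours. Values below 10 were considered active.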 A number with no mark means an inactive call. Active and inactive are the calls of the source.
# Test system: UO-31 renal
# Test: NCI-60 one-dose screen, 48 h (100 = growth as untreated, 0 = no growth, -100 = all killed)
# Conditions: 10 µM unless noted
row,SMILES,growth
1,O=C1c2cccc3c(-c4ccc5c(c4)ncn5C4CCCCC4)ccc(c23)C(=O)N1CCO,62.1%
2,O=C(/C(=C\c1ccc([N+](=O)[O-])cc1)S(=O)Cc1ccc(F)cc1)c1ccc(F)cc1 (configuration not stated),-39% (active)
3,NNC(=O)c1ccc(-n2nc(-c3ccccc3)c3ccccc32)cc1,68%

# Test system: TK-10 renal
# Test: as above
# Conditions: 10 µM unless noted
row,SMILES,growth
1,NC(=O)CSSCC(N)=O,110%
2,C=C(C)[C@@H]1CC[C@]2(C(=O)N3CCN(C)CC3)CC[C@]3(C)[C@H](CC[C@@H]4[C@@]5(C)CC[C@H](O)C(C)(C)[C@@H]5CC[C@]43C)[C@@H]12,-93.3% (active)
3,O=C1Nc2cc(Cl)ccc2/C1=C\c1c(-c2ccc(F)cc2)nc2ccccn12,72.7%
4,CCc1ccc(-c2cn3ccnc3c(-c3ccc4ncn(Cc5ccccc5)c4c3)n2)cc1,84.5%
5,CCOC(=O)c1cc(C(=O)c2ccc(OC)c(OC)c2)n2ccc(/C=C/c3cc[n+](CC(=O)c4ccc(OC)c(OC)c4)cc3)cc12,113%
6,COc1cc(/C=C\c2cc(OC)c(OC)c(OC)c2)cc(NC(=O)/C=C/c2cc(OC)c(OC)c(OC)c2)c1OC,71.3%
7,CN1C(N2CCN(S(=O)(=O)c3ccccc3)CC2)=NS(=O)(=O)c2ccccc21,114%
8,O=C1Nc2ccccc2/C1=C\c1c(-c2ccc(F)cc2)nc2ccccn12,109%
9,OCc1cnc2ccccc2c1NC1CCCCCC1,96.2%
10,Oc1c(Cl)cc(Cl)c(Cl)c1CNCCNCc1c(O)c(Cl)cc(Cl)c1Cl,39.5%
11,CN1[C@@H]2CC[C@H]1/C(=C\c1ccccc1)C(=O)/C2=C/c1ccccc1,74.9%
12,O=C1c2c(c3c4cccc(F)c4[nH]c3c3ccc4ccccc4c23)C(=O)N1O,91.1%
13,CN(C)CCC(=O)c1ccc([N+](=O)[O-])cc1,98.2%
14,Cc1ccc(-c2nc3ccccn3c2/C=C2/C(=O)Nc3cc(Cl)ccc32)cc1,120%
15,CC(=O)[C@@H]1CC[C@]2(C(N)=O)CC[C@]3(C)[C@H](CC[C@@H]4[C@@]5(C)CCCNC(C)(C)[C@@H]5CC[C@]43C)[C@@H]12,120%
16,CC(C)N1C(=O)S/C(=C2/SC(=O)N(C(C)C)C2=O)C1=O,89.9%
17,NS(=O)(=O)c1ccc(CCN2C(=O)C3C(C2=O)C2(Cl)C(Cl)=C(Cl)C3(Cl)C2(Cl)Cl)cc1 (configuration not stated),110%

row,SMILES,growth
1,Nc1c(S(=O)(=O)O)cc2c3c(cccc13)C(=O)OC2=O,127%
2,O=C(CCN1CCCC1)c1ccc([N+](=O)[O-])cc1,101%
3,O=C1Nc2ccc(F)cc2/C1=C\c1c(-c2ccccc2)nc2ccccn12,81%
4,O=Cc1ccc(-c2cn3ccnc3c(-c3ccc4ncn(Cc5ccccc5)c4c3)n2)cc1,99.3%
5,N#C/C(=C\c1ccc(C(F)(F)F)cc1)c1cc2ccccc2[nH]1,140%
6,O=C1c2cccc3c(-c4ccc5c(c4)ncn5C4CCCCC4)ccc(c23)C(=O)N1c1nc2ccccc2s1,99.6%
7,Cc1cccc(-c2cn3ccnc3c(-c3ccc4ncn(Cc5ccccc5)c4c3)n2)c1,110%
8,CCOC(=O)C1=C(CCl)NC(=O)NC1c1ccc2c(c1)OCO2 (configuration not stated),57.3%
9,CCCN1[C@@H]2CC[C@H]1/C(=C\c1ccc(OC)c(OC)c1)C(=O)/C2=C/c1ccc(OC)c(OC)c1,67.2%
10,COc1ccc(C(=O)C2C(C#N)C(C#N)C3c4ccccc4C=CN23)cc1 (configuration not stated),131%
11,O=C(C[n+]1cccc2ccccc21)c1ccc(O)c(O)c1,39%
12,COc1ccc(C(=O)c2nc3ccccc3n2CC(=O)c2ccc(F)cc2)cc1,84.2%
13,CC(=O)[C@@H]1CC[C@]2(CO)CC[C@]3(C)[C@H](CC[C@@H]4[C@@]5(C)CCCNC(C)(C)[C@@H]5CC[C@]43C)[C@@H]12,110%
14,NS(=O)(=O)c1ccc(CCN2C(=O)C=CC2=O)cc1,89.7%
15,Nc1ccccc1NC(=O)c1ccc(-n2nc(-c3ccccc3)c3ccccc32)cc1,94.1%
16,N#CC1C(C#N)C2c3ccccc3C=CN2C1C(=O)c1ccc(Br)cc1 (configuration not stated),111%
17,O=C(CNCCN1CCOCC1)N1c2cccc3cccc(c23)N(C(=O)CNCCN2CCOCC2)C1c1cn(-c2ccccc2)nc1-c1cccc([N+](=O)[O-])c1,108%
